Source: PubChem BioAssay (NCI)
Values joined by “and” are separate entries in the source; they are usually repeats but may differ in a detail not shown here. Equal values may be shown once. Compounds without any hit were thinned out: in the full panel of roughly 79,000, 15% have a hit. No stated cut-off is given here; in the data, active means growth inhibition above about 70%; inactive means the rest. Where a SMILES comes first, the peptide text is derived from it. [ ]: non-standard residue; d: D form. The star is where a group is joined. ξ: configuration not given here. Cbz = O=C(OCc1ccccc1)*; ξK = NCCCCC(N)C(=O)O

How the values were obtained:
[1] = NCI Yeast Anticancer Drug Screen. Data for the rad50 strain (AID 155);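 further: 0% = growth of vehicle-only cultures of the same strain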; conditions: S. cerevisiae rad50 strain growth inhibition, hits give high values; at 50.0 µM unless noted
Method in brief: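 Yeast carrying a defined DNA repair defect were exposed to test compounds, and growth was compared with vehicle-treated controls to give percent inhibition.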

[2] = NCI Yeast Anticancer Drug Screen. Data for the mec2-1 strain (AID 157); conditions: S. cerevisiae mec2-1 strain, hits give high values; at 50.0 µM unless noted
Method in brief: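 mec2-1 yeast strain, carrying an alteration in DNA damage repair or cell cycle control, was exposed to compounds; growth inhibition was measured relative to vehicle-treated controls.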

[3] = NCI Yeast Anticancer Drug Screen. Data for the sgs1 mgt1 strain (AID 161);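 further: 0% = growth of cultures given vehicle only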; conditions: S. cerevisiae sgs1 mgt1 strain, hits give high values; at 50.0 µM unless noted
Method in brief: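 Percent growth inhibition was derived by comparing compound-exposed mutant yeast with vehicle-exposed cultures. The strain carries alterations in DNA damage repair.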

[4] = NCI Yeast Anticancer Drug Screen. Data for the cln2 rad14 strain (AID 165);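 further: 0% = growth equal to vehicle treated cultures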; conditions: S. cerevisiae cln2 rad14 strain, hits give high values; at 50.0 µM unless noted
Method in brief: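 Yeast carrying cln2 and rad14 alterations (cell cycle control and DNA damage repair) were exposed to compounds. Growth inhibition was measured against vehicle-treated controls.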

[5] = NCI Yeast Anticancer Drug Screen. Data for the bub3 strain (AID 167); conditions: S. cerevisiae bub3 mutant strain, hits give high values; at 50.0 µM unless noted
Method in brief: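 Compounds were applied to a genetically altered yeast strain carrying a cell-cycle control defect. Growth inhibition was scored against vehicle-treated controls.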

[6] = NCI Yeast Anticancer Drug Screen. Data for the mlh1 rad18 strain (AID 175); conditions: S. cerevisiae mlh1 rad18 strain growth inhibition, hits give high values; at 50.0 µM unless noted
Method in brief: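 Growth inhibition of the yeast strain was measured after compound exposure and expressed relative to vehicle-treated controls. The strain carries defined defects in DNA damage repair.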

Measured: growth inhibition

CCOC(=O)C(NC(=O)CC)(Nc1ccc(S(=O)(=O)Nc2nc(C)cc(C)n2)cc1)C(F)(F)F (stereo not given)
inactive: [1] -5.6% | [2] -3.4% | [3] 8.55% | [4] 21.6% | [5] 2.5% | [6] 7.65%

ClCc1ccccc1C(c1ccccc1)c1ccccc1
inactive: [1] -0.8% | [2] 20.4% | [3] 7.1% | [4] -32.1% | [5] 24.9% | [6] 21.9%

Cc1ccc(C(=O)CC2=Nc3nnc(CCCCCCCc4nnc5n4C(=O)C(CC(=O)c4ccc(C)cc4)=N5)n3C2=O)cc1
inactive: [1] -9.45% | [2] 22.4% | [3] -0.1% | [4] -22% | [5] -5.25% | [6] -11.1%

NCC(=O)NC(CCCCNC(=O)OCc1ccccc1)C(=O)O (stereo not given) (H-Gly-[ξK](Cbz)-OH)
inactive: [1] -6.8% | [2] 21% | [3] -10.7% | [4] -3.5% | [5] -20.1% | [6] -22.4%

O=C(Oc1cc2c(cc1Br)OCO2)c1cccc2ccccc12
inactive: [1] 0.85% | [2] -30.3% | [3] 9.8% | [4] -48.7% | [5] 6.95% | [6] -27.2%

CCCCCCCCCCCC
inactive: [1] -33.9% | [2] 25.4% | [3] 13.6% | [4] -25.9% | [5] 37.9% | [6] -9.9%

COC1OC(COS(=O)(=O)c2ccc(C)cc2)C(OS(=O)(=O)c2ccc(C)cc2)C(OS(=O)(=O)c2ccc(C)cc2)C1OS(=O)(=O)c1ccc(C)cc1 (stereo not given)
inactive: [1] -7.45% | [2] -16.5% | [3] -11.7% | [4] -8.6% | [5] 0.75% | [6] 18.6%

Nn1c(-c2cccc(Cl)c2)nc2ccccc2c1=O
inactive: [1] -18.6% | [2] 5.45% | [3] 13% | [4] 25.7% | [5] 17.9% | [6] 36.8%

Cc1ccc(N=Nc2ccc(C)cc2NC(=O)c2cccc3ccccc23)cc1
inactive: [1] -12.6% | [2] -8% | [3] -12.2% | [4] -90.5% | [5] -1.95% | [6] -2.7%

CC(=O)Nc1cccc(Br)c1
inactive: [1] -18.1% | [2] -23.6% | [3] -18.1% | [4] -12.8% | [5] -25.5% | [6] -19.1%

Cc1ccc(C(C)C)c(Oc2cc(C)ccc2C(C)C)c1
inactive: [1] -17.9% | [2] 7.1% | [3] -6.8% | [4] -37.8% | [5] -17.5% | [6] -19.8%

Cc1cc[n+]2cc(-c3ccc(/C=N/N=C(N)N)cc3)n(C)c2c1
inactive: [1] 22.9% | [2] 33.9% | [3] 18.7% | [4] 28.9% | [5] -8.75% | [6] 29.9%

CCOC(=O)c1cc2ccccc2cc1N=N
inactive: [1] 8.3% | [2] 16.7% | [3] 15% | [4] -2.7% | [5] 23.2% | [6] 28.8%

O=c1n(CC2CO2)c(=O)n(CC2CO2)c(=O)n1CC1CO1 (stereo not given)
inactive: [1] -8.4% and -1.15% | [2] 11.6% and 8.65% | [3] 19.7% and -18.9% | [4] -25.3% and -6.25% | [5] 26.1% and -34% | [6] 28.1% and 2.45%

CC1CCC(OC(=O)CCC2CCCCC2)CC1 (stereo not given)
inactive: [1] -1.6% | [2] -12.1% | [3] 4.35% | [4] -34.2% | [5] -12.4% | [6] -18.3%

CCCCCCCC[n+]1ccc(C#N)cc1
inactive: [1] 11.7% | [2] 4% | [3] 14.3% | [4] 15.9% | [5] 5.65% | [6] 19%

CC(CO)Cc1ccccc1 (stereo not given)
inactive: [1] -1.85% | [2] -12.8% | [3] -11.2% | [4] 7.45% | [5] -3.7% | [6] -9.7%

O=C1N(Cc2ccccc2)CCN1Cc1ccccc1
inactive: [1] -37.1% | [2] -24.6% | [3] -11.7% | [4] 20.2% | [5] 0.6% | [6] -22.9%

CCOC(=O)O/C(=C\c1ccc(OC)cc1)c1c(OC(=O)OCC)n(C(=O)OCC)c2ccccc12
inactive: [1] -13.1% | [2] -4.3% | [3] 7% | [4] 9.95% | [5] 12.7% | [6] 4.05%

CN1c2ccccc2N(C(=O)c2ccc(Cl)cc2)C(CC(=O)O)c2cccn21 (stereo not given)
inactive: [1] 43.1% | [2] 31.1% | [3] 23.3% | [4] 44.8% | [5] 38.5% | [6] 29.2%
